This is a sample that favours compounds with a hit; in the whole collection about 19% have one here.
HT1080NT lethal: qHTS for induction of synthetic lethality in tumor cells producing 2HG: qHTS for the HT-1080-NT fibrosarcoma cell line; HT-1080-NT fibrosarcoma viability, CellTiter-Glo ATP luminescence, 48 h; Potency, µM (top dose mostly 46.1 µM), inactives show at the highest dose activity, negative = less viability, most hits filed as cytotoxic; 360,000 compounds, 1.6% hits; AID 686970, 2013;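 also: NT is the 2HG producing partner of a matched IDH1 knockdown line; 0% = DMSO-treated cells and -100% = media-only wells without cells; nearly all actives have a fitted effect of over 55% in size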
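Toxicity toward the 2HG-producing NT line was scored as %Activity, normalised to DMSO and no-cell wells, from CellTiter-Glo luminescence after 48 hours' treatment.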
TDP1 cell noCPT: qHTS for Inhibitors of human tyrosyl-DNA phosphodiesterase 1 (TDP1): qHTS in cells in absence of CPT; DT40 Tdp1-/- hTDP1 cells, no CPT, ATP luminescence, 48 h; Potency, µM (doses to about 46.2 µM), inactives show top-dose activity change, negative = growth inhibition, actives largely listed as inhibitors; 420,000 compounds, 15% hits; AID 686978, 2013; also: nearly all actives have a fitted effect of over 55% in size
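Growth kinetics read by CellTiter-Glo luminescence after ≥48 hr at 37 °C. Cells: DT40 Tdp1-/- stably carrying human TDP1, 400 per well, compound exposure in the absence of CPT (DMSO vehicle).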
KB-V1 cytotox: qHTS assay for MDR1-selective chemotherapeutics: Primary screen using the drug-selected MDR subline cells KB-V1 | KB-V1 MDR cells viability, CellTiter-Glo, 72 h | AID 1347076, 2019 | Potency, µM (doses to about 46.1 µM), usual class: cytotoxic | 400,000 compounds, 3.4% hits; also: nearly all actives have a fitted effect of over 60% in size
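Compound-treated KB-V1 multidrug-resistant cells, 72 h, 37 degrees C; viability by CellTiter-Glo. Fitted qHTS curves give the values.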
TDP1 cell CPT: qHTS for Inhibitors of human tyrosyl-DNA phosphodiesterase 1 (TDP1): qHTS in cells in presence of CPT | AID 686979, 2013 | Potency, µM (top dose mostly 46.2 µM), for the others: at the highest dose activity change, negative = growth inhibition, most hits filed as inhibitors | chicken DT40 Tdp1-/-;hTDP1 cells + 20 nM CPT, ATP luminescence, 48 h | 420,000 compounds, 12% hits; also: nearly all actives have a fitted effect of over 55% in size
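Cell growth measured by CellTiter-Glo luminescence after a minimum 48 h, 37 C compound exposure with 20 nM CPT in Tdp1-knockout DT40 cells stably expressing hTDP1, seeded 400/well; qHTS titration format.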
HT1080 IDH1KD tx: qHTS for induction of synthetic lethality in tumor cells producing 2HG: qHTS for the HT-1080-IDH1KD cell line. HT-1080 IDH1 knockdown viability, ATP luminescence, 48 h. Potency, µM (doses to about 46.1 µM), without a hit: top-dose activity, negative = toxicity, actives largely listed as cytotoxic. 360,000 compounds, 2% hits;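 also: 0% = DMSO wells and -100% = cell-free medium wells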
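% activity derives from luminescence (CellTiter-Glo), normalised to DMSO and no-cell wells. HT-1080-IDH1KD cells, 750/well, had 48 h compound exposure at 37 °C.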
KB-3-1 tox: qHTS assay for MDR1-selective chemotherapeutics: Primary screen using the parental adenocarcinoma cell KB-3-1; KB-3-1 viability, CellTiter-Glo ATP luminescence, 72 h; Potency, µM (titrated, usually from 46.1 µM), most hits filed as cytotoxic; 400,000 compounds, 1.4% hits; also: nearly all actives have a fitted effect of over 60% in size
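Cytotoxicity in the drug-sensitive parental line KB-3-1 was scored as loss of CellTiter-Glo luminescence following 72 h incubation with compound. Values come from curve fitting of normalized concentration-response data.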
* = called active by the depositor; ! = a repeat was not active. Calls follow the shape of the dose curve; as a rule, active = well fitted curve in the direction sought with a large enough effect; inconclusive = small, poorly fitted or top-dose-only effect, or another doubt; inactive = no such curve, though single readings can be large; an effect the other way counts as inactive or inconclusive. Unless noted, % is scaled to controls: 0 for no effect and ±100 for the full control effect; potency is read from the fitted curve at half-maximal effect.

O=C(Nc1nnc(-c2cccs2)o1)C1CC1 was read as HT1080NT lethal 0%, TDP1 cell noCPT 3%, KB-V1 cytotox inactive, TDP1 cell CPT 0%, HT1080 IDH1KD tx 9% and KB-3-1 tox inactive.
O=C(CSc1nnc2scc(-c3ccccc3)n12)N1CCCc2ccccc21 was read as HT1080NT lethal -3%, TDP1 cell noCPT -12%, KB-V1 cytotox inactive, TDP1 cell CPT -3%, HT1080 IDH1KD tx 14% and KB-3-1 tox inactive.
For COc1ccc(C2=Nc3ccccc3NC(=O)C2N(CCc2cc(OC)cc(OC)c2)C(C)=O)cc1 (stereo not given) the results were HT1080NT lethal 12%, TDP1 cell noCPT inconclusive, KB-V1 cytotox inactive, TDP1 cell CPT 23µM*, HT1080 IDH1KD tx -7% and KB-3-1 tox inactive.
`CCNc1nc2c(c(=O)n(Cc3ccccc3)c(=O)n2C)n1Cc1ccccc1` gave HT1080NT lethal -15%, TDP1 cell noCPT inconclusive, KB-V1 cytotox inactive, TDP1 cell CPT inconclusive, HT1080 IDH1KD tx inconclusive and KB-3-1 tox inactive.
Screening COC(=O)c1ccccc1S(=O)(=O)N1CCC(C(=O)OCc2ccc([N+](=O)[O-])cc2)CC1 returned HT1080NT lethal 3%, TDP1 cell noCPT -26%, KB-V1 cytotox inactive, TDP1 cell CPT -10%, HT1080 IDH1KD tx 3% and KB-3-1 tox inactive.
COc1ccc(CCNC(=O)COc2cc(O)c3c(c2)OC(C)(C)CC3=O)cc1OC was read as HT1080NT lethal -16%, TDP1 cell noCPT 18µM*, KB-V1 cytotox inactive, TDP1 cell CPT inconclusive, HT1080 IDH1KD tx -11% and KB-3-1 tox inactive.
`O=S(=O)(Nc1nc2ccc(Cl)cc2s1)c1cccs1` gave HT1080NT lethal -14%, TDP1 cell noCPT -17%, KB-V1 cytotox inactive, TDP1 cell CPT inconclusive, HT1080 IDH1KD tx -11% and KB-3-1 tox inactive.
For CCc1nc2ccccc2c(C(=O)OCc2nc3ccccc3c(=O)[nH]2)c1C the results were HT1080NT lethal 10µM*, TDP1 cell noCPT 4.6µM*, KB-V1 cytotox inconclusive, TDP1 cell CPT 3.3µM*, HT1080 IDH1KD tx 18µM* and KB-3-1 tox inconclusive.
`CCc1ccccc1N(C(=O)c1ccco1)C(C(=O)NC1CCCC1)c1cccnc1` (stereo not given) gave HT1080NT lethal -6%, TDP1 cell noCPT -15%, KB-V1 cytotox inactive, TDP1 cell CPT -9%, HT1080 IDH1KD tx -5% and KB-3-1 tox inactive.
Screening COc1ccc(CCC(=O)OCC(=O)NCc2ccc(OC)c(OC)c2)cc1OC returned HT1080NT lethal 4%, TDP1 cell noCPT inconclusive, KB-V1 cytotox inactive, TDP1 cell CPT -1%, HT1080 IDH1KD tx 14% and KB-3-1 tox inactive.
`O=C(NC(=S)Nc1ccc(S(=O)(=O)N2CCCCCC2)cc1)c1cccs1` gave HT1080NT lethal inconclusive, TDP1 cell noCPT 21µM*, KB-V1 cytotox inactive, TDP1 cell CPT inconclusive, HT1080 IDH1KD tx -24% and KB-3-1 tox inactive.
`CN(C)CCNC(=O)c1cccc2[nH]c(-c3ccncc3)nc12` gave HT1080NT lethal -9%, TDP1 cell noCPT 13µM*, KB-V1 cytotox inactive, TDP1 cell CPT 13µM*, HT1080 IDH1KD tx inconclusive and KB-3-1 tox inactive.
Screening COc1ccc(-c2ccc(CN3C(C(C)C)C(=O)N(Cc4cn(CCC5OCCCO5)nn4)CCS3(=O)=O)cc2)cc1OC (stereo not given) returned HT1080NT lethal -7%, TDP1 cell noCPT inconclusive, KB-V1 cytotox inactive, TDP1 cell CPT inconclusive, HT1080 IDH1KD tx 6% and KB-3-1 tox inactive.
`C=CC[C@H](CC(=O)N(CCO)Cc1ccccc1)C(=O)N[C@@H](COC(=O)[C@@H](CC=C)Cc1ccc(F)cc1)Cc1c[nH]c2ccccc12` gave HT1080NT lethal inconclusive, TDP1 cell noCPT 23µM*, KB-V1 cytotox inactive, TDP1 cell CPT 16µM*, HT1080 IDH1KD tx inconclusive and KB-3-1 tox inactive.
For CCOc1ccccc1Nc1sc(C(=O)c2ccccc2)c(N)c1C(=O)Nc1ccccc1 the results were TDP1 cell noCPT 9.2µM*, KB-V1 cytotox inactive, TDP1 cell CPT 10µM* and KB-3-1 tox inconclusive.
COc1ccc(-n2c(=O)c3sc4ccccc4c3n(CC(=O)N3CCCC3)c2=O)cc1 was read as TDP1 cell noCPT -27%, KB-V1 cytotox inactive, TDP1 cell CPT -15% and KB-3-1 tox inactive.
For CC(=O)Nc1ccc2nc(SCC(=O)N3CCOCC3)sc2c1 the results were HT1080NT lethal 1%, TDP1 cell noCPT -1%, KB-V1 cytotox inactive, TDP1 cell CPT 6%, HT1080 IDH1KD tx 2% and KB-3-1 tox inactive.
`Cc1cccc(Cn2c(=O)n(CCCC(=O)NCc3ccco3)c(=O)c3ccccc32)c1` gave HT1080NT lethal inconclusive, TDP1 cell noCPT 21µM*, KB-V1 cytotox 15µM*, TDP1 cell CPT 9.2µM*, HT1080 IDH1KD tx inconclusive and KB-3-1 tox 9.2µM*.
Screening Cn1cnc2c(cnn2C)c1=O returned HT1080NT lethal 8%, TDP1 cell noCPT -7%, KB-V1 cytotox inactive, TDP1 cell CPT 3%, HT1080 IDH1KD tx 22% and KB-3-1 tox inactive.
For C=CCS(=O)(=O)N1CCCC(Cc2ccccc2C)(C(=O)OCC)C1 (stereo not given) the results were HT1080NT lethal 6%, TDP1 cell noCPT inconclusive, KB-V1 cytotox inactive, TDP1 cell CPT -1%, HT1080 IDH1KD tx 3% and KB-3-1 tox inactive.
Screening O=C(c1cccs1)N1CCN(c2cccc(Cl)c2)CC1 returned HT1080NT lethal 1%, TDP1 cell noCPT -1%, KB-V1 cytotox inactive, TDP1 cell CPT -10%, HT1080 IDH1KD tx 0% and KB-3-1 tox inactive.

Source: PubChem (National Center for Advancing Translational Sciences (NCATS))
